From the supplement of paper PMC11732987, “Enantioselective OTUD7B fragment discovery through chemoproteomics screening and high-throughput optimisation” (Communications Chemistry, 2025)

Assays:
Test in all cases: log2 ratio of Biotin-Ahx-Ub-VS probe labelling (fragment/DMSO); higher = less target engagement (more negative = stronger competition), active = hit call of the paper (q ≤ 0.05, log2 ratio ≤ -1)
Conditions in all cases: compound concentration: 200 uM; treatment time: 3 h
[1] = target: T1, USP19 (UniProt O94966)
T1 sequence (whole entry): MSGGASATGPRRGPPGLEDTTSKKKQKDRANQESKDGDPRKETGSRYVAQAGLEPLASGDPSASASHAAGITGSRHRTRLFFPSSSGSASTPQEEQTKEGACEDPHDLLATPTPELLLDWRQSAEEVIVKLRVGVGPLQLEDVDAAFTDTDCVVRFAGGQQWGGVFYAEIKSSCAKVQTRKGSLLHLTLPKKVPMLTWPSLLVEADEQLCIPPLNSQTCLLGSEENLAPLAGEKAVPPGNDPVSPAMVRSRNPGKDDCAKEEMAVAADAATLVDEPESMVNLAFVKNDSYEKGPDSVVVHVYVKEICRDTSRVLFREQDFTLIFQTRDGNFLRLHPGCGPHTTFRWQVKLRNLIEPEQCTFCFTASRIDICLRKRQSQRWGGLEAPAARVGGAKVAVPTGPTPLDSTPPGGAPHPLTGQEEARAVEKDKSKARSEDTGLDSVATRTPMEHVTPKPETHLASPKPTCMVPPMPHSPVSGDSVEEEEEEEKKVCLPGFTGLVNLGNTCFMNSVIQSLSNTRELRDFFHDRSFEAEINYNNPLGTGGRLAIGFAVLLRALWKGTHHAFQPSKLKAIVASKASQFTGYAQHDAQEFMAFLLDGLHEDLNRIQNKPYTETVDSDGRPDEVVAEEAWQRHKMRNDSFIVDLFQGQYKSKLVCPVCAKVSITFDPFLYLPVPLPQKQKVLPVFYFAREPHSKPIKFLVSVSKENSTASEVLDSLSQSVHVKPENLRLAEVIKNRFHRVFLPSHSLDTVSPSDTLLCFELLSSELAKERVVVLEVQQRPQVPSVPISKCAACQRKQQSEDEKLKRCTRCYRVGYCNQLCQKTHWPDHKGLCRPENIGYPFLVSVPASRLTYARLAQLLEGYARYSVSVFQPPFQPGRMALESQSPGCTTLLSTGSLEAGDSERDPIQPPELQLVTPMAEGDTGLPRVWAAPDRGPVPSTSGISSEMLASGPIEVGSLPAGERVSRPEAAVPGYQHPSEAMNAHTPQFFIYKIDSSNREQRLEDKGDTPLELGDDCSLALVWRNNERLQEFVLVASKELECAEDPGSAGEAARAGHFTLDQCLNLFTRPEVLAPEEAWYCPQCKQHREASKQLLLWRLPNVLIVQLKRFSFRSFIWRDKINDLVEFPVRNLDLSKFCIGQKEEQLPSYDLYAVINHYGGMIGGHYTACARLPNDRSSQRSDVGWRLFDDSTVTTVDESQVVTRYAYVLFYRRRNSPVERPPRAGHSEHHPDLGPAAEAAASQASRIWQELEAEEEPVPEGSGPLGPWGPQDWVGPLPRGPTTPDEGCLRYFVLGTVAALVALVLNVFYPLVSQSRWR
Summary of the method: (§1)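 HEK293T lysate (495 µg per sample, in Tris/CHAPS/IGEPAL buffer with protease inhibitors) was treated in triplicate with fragment at 200 µM or with DMSO for 3 h. It was then treated with Biotin-Ahx-Ub-VS (0.5 µM final) for 1 h. Labelled DUBs were NeutrAvidin-enriched, digested with LysC and trypsin, and run by diaPASEF LC-MS/MS. Spectronaut label-free quantities were global-median-normalised. Values are average log2 ratios fragment/DMSO by unpaired t-test, using proteins with ≥2 unique peptides.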

[2] = target: USP24 (UniProt Q9UPU5)
Summary of the method: as §1

[3] = target: T2, USP25 (UniProt Q9UHP3)
T2 sequence (whole entry): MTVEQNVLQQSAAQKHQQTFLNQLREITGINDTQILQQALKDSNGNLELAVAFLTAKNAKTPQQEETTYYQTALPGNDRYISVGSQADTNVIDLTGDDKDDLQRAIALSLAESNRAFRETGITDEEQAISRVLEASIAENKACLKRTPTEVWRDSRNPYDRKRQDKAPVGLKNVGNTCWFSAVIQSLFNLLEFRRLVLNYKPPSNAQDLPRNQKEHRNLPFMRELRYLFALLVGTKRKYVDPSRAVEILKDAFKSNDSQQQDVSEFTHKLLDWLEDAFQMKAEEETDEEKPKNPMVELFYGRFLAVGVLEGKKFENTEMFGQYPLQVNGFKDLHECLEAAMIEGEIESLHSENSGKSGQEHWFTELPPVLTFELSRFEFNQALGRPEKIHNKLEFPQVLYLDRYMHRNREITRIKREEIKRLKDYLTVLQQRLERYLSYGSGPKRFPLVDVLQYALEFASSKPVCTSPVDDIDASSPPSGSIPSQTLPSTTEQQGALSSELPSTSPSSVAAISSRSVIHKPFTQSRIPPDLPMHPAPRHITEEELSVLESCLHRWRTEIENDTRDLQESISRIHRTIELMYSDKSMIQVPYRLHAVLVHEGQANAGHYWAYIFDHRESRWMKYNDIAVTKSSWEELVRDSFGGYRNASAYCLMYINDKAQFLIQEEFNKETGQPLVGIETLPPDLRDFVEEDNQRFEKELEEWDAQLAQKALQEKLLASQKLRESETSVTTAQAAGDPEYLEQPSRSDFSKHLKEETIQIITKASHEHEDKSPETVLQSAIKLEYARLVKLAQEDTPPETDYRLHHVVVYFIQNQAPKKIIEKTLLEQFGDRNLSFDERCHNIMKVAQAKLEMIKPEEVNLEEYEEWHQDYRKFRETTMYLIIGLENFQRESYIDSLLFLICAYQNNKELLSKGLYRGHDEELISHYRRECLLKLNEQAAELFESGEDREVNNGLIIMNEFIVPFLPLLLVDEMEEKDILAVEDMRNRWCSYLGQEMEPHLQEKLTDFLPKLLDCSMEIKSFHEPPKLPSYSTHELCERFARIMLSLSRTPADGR
Summary of the method: as §1

[4] = target: T3, USP28 (UniProt Q96RU2)
T3 sequence (whole entry): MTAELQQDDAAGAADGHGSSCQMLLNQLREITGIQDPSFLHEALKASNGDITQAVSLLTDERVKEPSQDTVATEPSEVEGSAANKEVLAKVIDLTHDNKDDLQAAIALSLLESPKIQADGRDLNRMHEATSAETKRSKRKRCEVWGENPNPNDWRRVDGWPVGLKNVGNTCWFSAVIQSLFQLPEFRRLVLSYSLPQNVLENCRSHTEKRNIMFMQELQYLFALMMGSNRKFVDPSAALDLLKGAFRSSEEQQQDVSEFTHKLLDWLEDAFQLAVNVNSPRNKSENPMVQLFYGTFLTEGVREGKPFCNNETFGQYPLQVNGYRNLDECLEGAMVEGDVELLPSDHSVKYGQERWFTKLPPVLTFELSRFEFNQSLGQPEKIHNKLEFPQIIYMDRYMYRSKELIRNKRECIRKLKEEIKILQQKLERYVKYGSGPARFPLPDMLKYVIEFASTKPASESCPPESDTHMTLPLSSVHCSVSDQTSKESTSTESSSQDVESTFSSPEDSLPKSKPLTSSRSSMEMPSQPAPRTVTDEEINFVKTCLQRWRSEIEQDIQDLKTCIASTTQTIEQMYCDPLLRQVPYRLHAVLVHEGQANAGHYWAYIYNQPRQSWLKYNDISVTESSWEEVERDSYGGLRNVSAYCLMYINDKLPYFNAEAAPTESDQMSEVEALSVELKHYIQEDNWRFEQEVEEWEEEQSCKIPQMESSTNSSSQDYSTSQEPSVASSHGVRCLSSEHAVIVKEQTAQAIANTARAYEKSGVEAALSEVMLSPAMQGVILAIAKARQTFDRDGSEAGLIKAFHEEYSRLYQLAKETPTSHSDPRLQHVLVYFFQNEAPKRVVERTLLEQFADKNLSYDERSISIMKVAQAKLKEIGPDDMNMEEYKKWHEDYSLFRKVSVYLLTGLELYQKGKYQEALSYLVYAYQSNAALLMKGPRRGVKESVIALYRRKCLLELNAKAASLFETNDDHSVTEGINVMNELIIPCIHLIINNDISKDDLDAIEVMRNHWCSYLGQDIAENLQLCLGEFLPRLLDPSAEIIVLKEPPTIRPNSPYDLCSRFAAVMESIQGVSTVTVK
Summary of the method: as §1

Measured: log2 ratio of Biotin-Ahx-Ub-VS probe labelling

Sequence of USP24 (Q9UPU5 whole entry): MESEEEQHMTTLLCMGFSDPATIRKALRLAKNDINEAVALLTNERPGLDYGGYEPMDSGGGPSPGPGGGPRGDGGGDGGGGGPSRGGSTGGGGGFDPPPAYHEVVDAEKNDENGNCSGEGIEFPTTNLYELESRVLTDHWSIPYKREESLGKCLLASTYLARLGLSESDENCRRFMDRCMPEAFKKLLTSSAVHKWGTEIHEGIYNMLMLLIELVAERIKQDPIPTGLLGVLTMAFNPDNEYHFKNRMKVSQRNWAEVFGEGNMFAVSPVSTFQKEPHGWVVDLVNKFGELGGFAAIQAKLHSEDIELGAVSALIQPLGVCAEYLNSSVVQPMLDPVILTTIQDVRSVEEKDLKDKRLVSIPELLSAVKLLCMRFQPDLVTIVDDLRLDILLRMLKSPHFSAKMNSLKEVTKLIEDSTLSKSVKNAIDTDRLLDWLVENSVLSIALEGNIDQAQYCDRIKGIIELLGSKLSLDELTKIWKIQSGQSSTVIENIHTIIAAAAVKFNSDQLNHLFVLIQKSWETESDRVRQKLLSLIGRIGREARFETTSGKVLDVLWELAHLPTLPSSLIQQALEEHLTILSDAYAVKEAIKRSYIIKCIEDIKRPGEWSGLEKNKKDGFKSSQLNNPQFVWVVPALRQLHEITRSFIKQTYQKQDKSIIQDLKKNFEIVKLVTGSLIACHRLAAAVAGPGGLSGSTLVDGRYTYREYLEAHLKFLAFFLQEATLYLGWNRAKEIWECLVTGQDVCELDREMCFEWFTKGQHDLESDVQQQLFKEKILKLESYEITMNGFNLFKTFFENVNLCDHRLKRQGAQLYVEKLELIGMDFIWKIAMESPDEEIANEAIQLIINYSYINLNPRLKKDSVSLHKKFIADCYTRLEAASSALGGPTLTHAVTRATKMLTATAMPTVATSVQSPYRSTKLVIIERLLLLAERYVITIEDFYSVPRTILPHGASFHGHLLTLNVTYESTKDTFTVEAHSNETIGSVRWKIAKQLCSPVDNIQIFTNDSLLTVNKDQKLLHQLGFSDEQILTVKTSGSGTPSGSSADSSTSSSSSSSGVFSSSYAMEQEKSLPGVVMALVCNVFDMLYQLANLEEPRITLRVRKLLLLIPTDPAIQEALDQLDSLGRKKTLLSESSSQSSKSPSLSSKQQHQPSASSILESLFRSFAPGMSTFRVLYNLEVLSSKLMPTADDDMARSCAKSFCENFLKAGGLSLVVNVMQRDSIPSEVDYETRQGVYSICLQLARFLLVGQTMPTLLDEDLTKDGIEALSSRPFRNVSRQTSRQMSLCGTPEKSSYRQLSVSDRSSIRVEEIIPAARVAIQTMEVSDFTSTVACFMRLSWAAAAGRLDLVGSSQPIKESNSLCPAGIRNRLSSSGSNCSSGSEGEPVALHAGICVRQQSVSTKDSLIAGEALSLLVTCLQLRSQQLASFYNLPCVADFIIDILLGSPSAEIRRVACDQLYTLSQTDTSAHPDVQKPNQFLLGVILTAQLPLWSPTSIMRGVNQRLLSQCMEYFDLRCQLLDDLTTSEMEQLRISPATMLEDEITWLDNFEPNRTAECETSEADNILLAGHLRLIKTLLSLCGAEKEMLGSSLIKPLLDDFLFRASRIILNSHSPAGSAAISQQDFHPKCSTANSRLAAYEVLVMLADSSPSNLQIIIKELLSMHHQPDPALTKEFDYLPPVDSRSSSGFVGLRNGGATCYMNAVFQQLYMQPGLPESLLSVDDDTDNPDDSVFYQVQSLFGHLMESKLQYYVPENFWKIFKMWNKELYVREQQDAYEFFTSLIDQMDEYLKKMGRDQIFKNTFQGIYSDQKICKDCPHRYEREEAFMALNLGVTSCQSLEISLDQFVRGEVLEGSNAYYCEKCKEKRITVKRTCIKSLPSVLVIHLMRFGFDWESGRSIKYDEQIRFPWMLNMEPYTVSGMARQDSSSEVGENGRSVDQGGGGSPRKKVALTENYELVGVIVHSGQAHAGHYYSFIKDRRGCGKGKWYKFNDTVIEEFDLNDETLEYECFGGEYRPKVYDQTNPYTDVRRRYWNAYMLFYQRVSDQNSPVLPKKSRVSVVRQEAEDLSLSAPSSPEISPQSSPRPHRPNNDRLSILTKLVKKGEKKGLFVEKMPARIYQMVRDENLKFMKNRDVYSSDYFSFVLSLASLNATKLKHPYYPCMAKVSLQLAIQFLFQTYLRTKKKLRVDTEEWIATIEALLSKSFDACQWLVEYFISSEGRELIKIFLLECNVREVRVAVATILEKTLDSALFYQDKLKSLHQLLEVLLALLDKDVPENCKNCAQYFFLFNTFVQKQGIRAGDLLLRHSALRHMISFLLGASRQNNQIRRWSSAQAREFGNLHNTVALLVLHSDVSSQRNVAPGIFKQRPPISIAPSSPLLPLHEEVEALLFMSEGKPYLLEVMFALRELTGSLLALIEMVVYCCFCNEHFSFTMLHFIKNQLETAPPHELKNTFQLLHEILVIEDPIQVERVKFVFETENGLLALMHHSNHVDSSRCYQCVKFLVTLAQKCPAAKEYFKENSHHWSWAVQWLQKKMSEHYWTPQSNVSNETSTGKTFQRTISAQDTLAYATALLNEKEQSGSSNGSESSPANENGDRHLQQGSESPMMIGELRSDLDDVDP

O=C(CCl)NCCc1ccc(F)cc1
inactive: [1] -0.131 | [2] -0.0496 | [3] -0.326 | [4] -0.328
